Measured values published in PubChem BioAssay AID1159580 (chemical genetic matrix, 2015).
“And” between values parts separate entries of the source, which are not always exact repeats. Equal entries are not always repeated. In all, about 5,500 compounds went through this assay and about 2,000 (36%) were called active. Roughly 18% stayed inconclusive and do not appear here. Cut-off read from the data, not from the text of the source: active = normalized growth mostly below about 0.91 (no sharp cut-off); inconclusive = no clear call, values can overlap the other calls; inactive = mostly above about 0.92. The list shows a part of the results.

Experiment: chemical genetic growth profiling, strain panel (AID 1159580);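 note: tested at 20 µM; growth read once vehicle control cultures reached saturation at 30 °C; 1 = growth at the plate median or of vehicle wells; lower values mean less growth of the strain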
Details: S. cerevisiae deletion strains, growth OD

Measured: normalized growth

CC(=O)O[C@]1(C(C)=O)CCC2C3C=C(C)C4=CC(=O)CCC4(C)C3CCC21C (stereo partly specified)
inactive: locus YAL021C, strain ccr4, stronger effect = lower value 1.04 | locus YAL026C, strain drs2, stronger effect = lower value 0.961 | locus YAL030W, strain snc1, stronger effect = lower value 0.959 | locus YBL061C, strain skt5, stronger effect = lower value 0.932 | locus YBR009C, strain hhf1, stronger effect = lower value 0.916 | locus YBR021W, strain FUR4, stronger effect = lower value 0.924 | locus YBR023C, strain chs3, stronger effect = lower value 0.92 | locus YBR171W, strain sec66, stronger effect = lower value 0.926 | locus YBR229C, strain ROT2, stronger effect = lower value 0.985 | locus YBR231C, strain swc5, stronger effect = lower value 0.933 | locus YBR279W, strain paf1, stronger effect = lower value 0.993 | locus YCL011C, strain gbp2, stronger effect = lower value 0.975 | locus YCL016C, strain dcc1, stronger effect = lower value 0.971 | locus YCL029C, strain bik1, stronger effect = lower value 0.958 | locus YCL069W, strain vba3, stronger effect = lower value 0.929 | locus YCR088W, strain abp1, stronger effect = lower value 0.958 | locus YDL005C, strain med2, stronger effect = lower value 0.934 | locus YDL035C, strain GPR1, stronger effect = lower value 0.908 | locus YDL040C, strain nat1, stronger effect = lower value 0.968 | locus YDL074C, strain BRE1, stronger effect = lower value 0.784 | locus YDL101C, strain DUN1, stronger effect = lower value 0.982 | locus YDL134C, strain PPH21, stronger effect = lower value 0.996 | locus YDL185W, strain tfp1, stronger effect = lower value 0.984 | locus YDL192W, strain arf1, stronger effect = lower value 0.957 | locus YDR001C, strain nth1, stronger effect = lower value 0.964 | locus YDR069C, strain doa4, stronger effect = lower value 0.978 | locus YDR101C, strain arx1, stronger effect = lower value 0.969 | locus YDR150W, strain NUM1, stronger effect = lower value 0.993 | locus YDR159W, strain sac3, stronger effect = lower value 0.892 | locus YDR195W, strain ref2 0.976 | locus YDR297W, strain sur2, stronger effect = lower value 0.951 | locus YDR318W, strain mcm21, stronger effect = lower value 0.92 | locus YDR334W, strain swr1, stronger effect = lower value 0.962 | locus YDR335W, strain msn5, stronger effect = lower value 0.957 | locus YDR388W, stronger effect = lower value 0.975 | locus YEL003W, strain gim4, stronger effect = lower value 0.941 | locus YEL037C, strain rad23, stronger effect = lower value 0.969 | locus YEL061C, strain CIN8 (second series), stronger effect = lower value 0.959 | locus YEL061C, strain CIN8, stronger effect = lower value 0.989 | locus YER015W, strain faa2, stronger effect = lower value 0.971 | locus YER016W, strain bim1, stronger effect = lower value 0.966 | locus YER110C, stronger effect = lower value 0.958 | locus YER111C, strain swi4, stronger effect = lower value 0.963 | locus YER155C, strain BEM2, stronger effect = lower value 1.01 | locus YFR010W, strain ubp6, stronger effect = lower value 0.961 | locus YGL078C, strain dbp3, stronger effect = lower value 0.992 | locus YGL167C, strain pmr1, stronger effect = lower value 0.955 | locus YGL173C, strain kem1, stronger effect = lower value 0.92 | locus YGL227W, strain vid30, stronger effect = lower value 0.968 | locus YGL240W, strain doc1, stronger effect = lower value 0.925 | locus YGL248W, strain PDE1, stronger effect = lower value 0.992 | locus YGL253W, strain hxk2, stronger effect = lower value 0.915 | locus YGR252W, strain gcn5, stronger effect = lower value 0.862 | locus YHR013C, strain ard1, stronger effect = lower value 0.998 | locus YHR027C, strain rpn1, stronger effect = lower value 0.981 | locus YHR079C, strain IRE1 (second series), stronger effect = lower value 0.969 | locus YHR079C, strain IRE1, stronger effect = lower value 0.958 | locus YHR094C, strain hxt1, stronger effect = lower value 0.98 | locus YHR129C, strain ARP1, stronger effect = lower value 0.94 | locus YHR200W, strain rpn10, stronger effect = lower value 0.956 | locus YIL066C, strain RNR3, stronger effect = lower value 0.878 | locus YIL073C, strain SPO22, stronger effect = lower value 0.887 | locus YIL125W, strain kgd1, stronger effect = lower value 0.982 | locus YIR030C, strain dcg1, stronger effect = lower value 0.973 | locus YJL092W, strain hpr5, stronger effect = lower value 0.944 | locus YJL095W, strain BCK1 (second series), stronger effect = lower value 0.931 | locus YJL115W, strain asf1, stronger effect = lower value 0.973 | locus YJL134W, strain LCB3, stronger effect = lower value 0.989 | locus YJL154C, strain vps35, stronger effect = lower value 0.964 | locus YJL164C, strain tpk1, stronger effect = lower value 0.951 | locus YJL168C, strain set2, stronger effect = lower value 0.969 | locus YJL187C, strain SWE1 (second series), stronger effect = lower value 0.98 | locus YJR066W, strain TOR1, stronger effect = lower value 0.929 | locus YJR075W, strain HOC1, stronger effect = lower value 0.952
active: locus YAL013W, strain DEP1, stronger effect = lower value 0.897 | locus YDR137W, strain rgp1, stronger effect = lower value 0.775 | locus YDR162C, strain NBP2, stronger effect = lower value 0.804 | locus YDR392W, strain spt3, stronger effect = lower value 0.445 | locus YDR502C, strain sam2, stronger effect = lower value 0.904 | locus YER155C, strain BEM2 (second series), stronger effect = lower value 0.859 | locus YER167W, strain BCK2, stronger effect = lower value 0.88 | locus YGL086W, strain mad1, stronger effect = lower value 0.91 | locus YGR078C, strain PAC10, stronger effect = lower value 0.836 | locus YGR135W, strain pre9, stronger effect = lower value 0.883 | locus YGR229C, strain SMI1, stronger effect = lower value 0.643 | locus YHR142W, strain chs7, stronger effect = lower value 0.815 | locus YJL129C, strain trk1, stronger effect = lower value 0.854 | locus YJL166W, strain qcr8, stronger effect = lower value 0.863 | locus YJR043C, strain POL32, stronger effect = lower value 0.85
0.917 (active) and 0.949 (inactive): locus YHR030C, strain SLT2, stronger effect = lower value
0.741 (active) and 0.98 (inactive): locus YJL095W, strain BCK1, stronger effect = lower value
